# The entries come from a sample that favours the strongest signals as a whole.
# B1: Banana lectin (Musa acuminata) (protein)
# chain: MNGAIKVGAWGGNGGSAFDMGPAYRIISVKIFSGDVVDAVDVTFTYYGKTETRHFGGSGGTPHEIVLQEGEYLVGMKGEFGNYHGVVVVGKLGFSTNKKSYGPFGNTGGTPFSLPIAAGKISGFFGRGGDFIDAIGVYLEP
# How the values were obtained:
# Test in all cases: glycan array binding signal (z-score within array); higher = stronger binding
# Conditions in all cases: glycan notation: IUPAC condensed, linker removed
# [1] = molecular target: Fuc(a1-2)Gal(b1-3)[Fuc(a1-4)]GlcNAc(b1-3)[Fuc(a1-3)[Gal(b1-4)]GlcNAc(b1-6)]Gal(b1-4)Glc
# In short: (§1)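 Glycan array data came from 3228 arrays in the Consortium for Functional Glycomics database, and only arrays with an available protein sequence were kept. Glycan names were put into IUPAC-condensed notation, and columns mapping to the same glycan were averaged. The binding signal is a within-array Z-score, averaged across arrays of one protein sequence run at different concentrations or buffers and across linkers. A negative Z-score can be read as non-binding.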
# [2] = molecular target: Fuc(a1-2)[Gal(a1-3)]Gal(b1-3)GalNAc(b1-3)Gal(a1-4)Gal(b1-4)Glc
# In short: as §1
# [3] = molecular target: Fuc(a1-2)[Gal(a1-3)]Gal(b1-4)GlcNAc(b1-3)GalNAc
# In short: as §1
# [4] = molecular target: Fuc(a1-2)[GalNAc(a1-3)]Gal(b1-3)GlcNAc(b1-3)GalNAc
# In short: as §1
# [5] = molecular target: Fuc(a1-3)[Gal(b1-4)]GlcNAc
# In short: as §1
# [6] = molecular target: Fuc(a1-3)[Gal3S(b1-4)]Glc
# In short: as §1
# Gal(a1-3)GalNAc = molecular target: Gal(a1-3)GalNAc
# In short: as §1
# Gal(a1-4)GlcNAc = molecular target: Gal(a1-4)GlcNAc
# In short: as §1
# [7] = molecular target: Gal(b1-3)GlcNAc(b1-3)GalNAc
# In short: as §1
# [8] = molecular target: Gal(b1-3)GlcNAc(b1-6)[Gal(b1-3)]GalNAc
# In short: as §1
# [9] = molecular target: Gal(b1-3)[Fuc(a1-4)]GlcNAc(b1-2)Man
# In short: as §1
# [10] = molecular target: Gal(b1-3)[Fuc(a1-4)]GlcNAc(b1-6)GalNAc
# In short: as §1
# [11] = molecular target: Gal(b1-4)GlcNAc(a1-6)Gal(b1-4)GlcNAc
# In short: as §1
# [12] = molecular target: Gal(b1-4)GlcNAc(b1-2)Man(a1-3)[Gal(b1-4)GlcNAc(b1-2)Man(a1-6)]Man(b1-4)GlcNAc(b1-4)GlcNAc
# In short: as §1
# [13] = molecular target: Gal(b1-4)GlcNAc(b1-2)[Gal(b1-4)GlcNAc(b1-4)]Man(a1-3)[GlcNAc(b1-4)][Gal(b1-4)GlcNAc(b1-2)[Gal(b1-4)GlcNAc(b1-6)]Man(a1-6)]Man(b1-4)GlcNAc(b1-4)GlcNAc
# In short: as §1
# [14] = molecular target: Gal(b1-4)GlcNAc(b1-6)[Gal(b1-3)]GalNAc
# In short: as §1
# [15] = molecular target: Gal3S(b1-4)[Fuc(a1-3)]GlcNAc
# In short: as §1
# Gal4S(b1-4)GlcNAc = molecular target: Gal4S(b1-4)GlcNAc
# In short: as §1
# Gal6S(b1-3)GlcNAc6S = molecular target: Gal6S(b1-3)GlcNAc6S
# In short: as §1
# [16] = molecular target: GlcNAc(a1-4)Gal(b1-4)GalNAc
# In short: as §1
# [17] = molecular target: GlcNAc(b1-3)Gal(b1-4)GlcNAc(b1-3)Gal(b1-4)GlcNAc(b1-3)Gal(b1-4)GlcNAc(b1-2)Man(a1-3)[GlcNAc(b1-3)Gal(b1-4)GlcNAc(b1-3)Gal(b1-4)GlcNAc(b1-3)Gal(b1-4)GlcNAc(b1-2)Man(a1-6)]Man(b1-4)GlcNAc(b1-4)GlcNAc
# In short: as §1
# [18] = molecular target: GlcNAc(b1-3)Gal(b1-4)GlcNAc(b1-3)Gal(b1-4)GlcNAc(b1-3)Gal(b1-4)GlcNAc(b1-3)Gal(b1-4)GlcNAc(b1-2)[GlcNAc(b1-3)Gal(b1-4)GlcNAc(b1-3)Gal(b1-4)GlcNAc(b1-3)Gal(b1-4)GlcNAc(b1-3)Gal(b1-4)GlcNAc(b1-6)]Man(a1-6)[GlcNAc(b1-3)Gal(b1-4)GlcNAc(b1-3)Gal(b1-4)GlcNAc(b1-3)Gal(b1-4)GlcNAc(b1-3)Gal(b1-4)GlcNAc(b1-2)Man(a1-3)]Man(b1-4)GlcNAc(b1-4)[Fuc(a1-6)]GlcNAc
# In short: as §1
# [19] = molecular target: Man(a1-2)Man(a1-2)Man(a1-3)Man
# In short: as §1
# [20] = molecular target: Man(a1-2)Man(a1-2)Man(a1-6)[Man(a1-3)]Man
# In short: as §1
# Man(a1-2)Man(a1-3)Man = molecular target: Man(a1-2)Man(a1-3)Man
# In short: as §1
# [21] = molecular target: Man(a1-2)Man(a1-3)[Man(a1-2)Man(a1-6)]Man(a1-6)[Man(a1-2)Man(a1-2)Man(a1-3)]Man
# In short: as §1
# [22] = molecular target: Man(a1-2)Man(a1-3)[Man(a1-2)Man(a1-6)]Man(a1-6)[Man(a1-2)Man(a1-2)Man(a1-3)]Man(b1-4)GlcNAc(b1-4)GlcNAc
# In short: as §1
# [23] = molecular target: Man(a1-2)Man(a1-3)[Man(a1-6)]Man(a1-6)[Man(a1-2)Man(a1-3)]Man(b1-4)GlcNAc(b1-4)GlcNAc
# In short: as §1
# [24] = molecular target: Man(a1-2)Man(a1-6)[Man(a1-3)]Man(a1-6)[Man(a1-2)Man(a1-2)Man(a1-3)]Man
# In short: as §1
# [25] = molecular target: Man(a1-2)Man(a1-6)[Man(a1-3)]Man(a1-6)[Man(a1-2)Man(a1-2)Man(a1-3)]Man(b1-4)GlcNAc(b1-4)GlcNAc
# In short: as §1
# [26] = molecular target: Man(a1-3)[Man(a1-6)]Man(a1-6)[Man(a1-2)Man(a1-3)]Man(b1-4)GlcNAc(b1-4)GlcNAc
# In short: as §1
# [27] = molecular target: Man(a1-3)[Man(a1-6)]Man(a1-6)[Man(a1-3)]Man(b1-4)GlcNAc(b1-4)GlcNAc
# In short: as §1
# [28] = molecular target: Man(a1-3)[Man(a1-6)]Man(b1-4)GlcNAc(b1-4)GlcNAc
# In short: as §1
# Man(a1-6)Man = molecular target: Man(a1-6)Man
# In short: as §1
# [29] = molecular target: Neu5Ac(a2-3)Gal(b1-4)GlcNAc(b1-2)Man(a1-3)[GlcNAc(b1-4)][Neu5Ac(a2-3)Gal(b1-4)GlcNAc(b1-2)Man(a1-6)]Man(b1-4)GlcNAc(b1-4)GlcNAc
# In short: as §1
# [30] = molecular target: Neu5Ac(a2-3)Gal(b1-4)GlcNAc(b1-3)Gal(b1-4)[Fuc(a1-3)]GlcNAc
# In short: as §1
# [31] = molecular target: Neu5Ac(a2-3)Gal(b1-4)GlcNAc(b1-6)[Neu5Ac(a2-3)Gal(b1-3)]GalNAc
# In short: as §1
# [32] = molecular target: Neu5Ac(a2-3)[GalNAc(b1-4)]Gal(b1-4)Glc
# In short: as §1
# [33] = molecular target: Neu5Ac(a2-6)Gal(b1-4)GlcNAc(b1-2)Man(a1-3)[Gal(b1-4)GlcNAc(b1-2)Man(a1-6)]Man(b1-4)GlcNAc(b1-4)GlcNAc
# In short: as §1
# [34] = molecular target: Neu5Ac(a2-6)Gal(b1-4)GlcNAc(b1-2)Man(a1-3)[GlcNAc(b1-2)Man(a1-6)]Man(b1-4)GlcNAc(b1-4)GlcNAc
# In short: as §1
# [35] = molecular target: Neu5Ac(a2-6)Gal(b1-4)GlcNAc(b1-3)Gal(b1-3)GlcNAc
# In short: as §1
# Neu5Ac(a2-6)GalNAc = molecular target: Neu5Ac(a2-6)GalNAc
# In short: as §1
# [36] = molecular target: Neu5Ac(a2-6)GlcNAc(b1-4)GlcNAc(b1-4)GlcNAc
# In short: as §1
binder,measurement,setting,value
B1,glycan array binding signal (z-score),[1],-0.195
same,glycan array binding signal (z-score),[2],-0.195
same,glycan array binding signal (z-score),[3],-0.195
same,glycan array binding signal (z-score),[4],-0.188
same,glycan array binding signal (z-score),[5],-0.193
same,glycan array binding signal (z-score),[6],-0.192
same,glycan array binding signal (z-score),Gal(a1-3)GalNAc,-0.194
same,glycan array binding signal (z-score),Gal(a1-4)GlcNAc,-0.194
same,glycan array binding signal (z-score),[7],-0.195
same,glycan array binding signal (z-score),[8],-0.173
same,glycan array binding signal (z-score),[9],-0.19
same,glycan array binding signal (z-score),[10],-0.19
same,glycan array binding signal (z-score),[11],-0.196
same,glycan array binding signal (z-score),[12],-0.161
same,glycan array binding signal (z-score),[13],-0.197
same,glycan array binding signal (z-score),[14],-0.193
same,glycan array binding signal (z-score),[15],-0.19
same,glycan array binding signal (z-score),Gal4S(b1-4)GlcNAc,-0.195
same,glycan array binding signal (z-score),Gal6S(b1-3)GlcNAc6S,-0.195
same,glycan array binding signal (z-score),[16],-0.174
same,glycan array binding signal (z-score),[17],-0.179
same,glycan array binding signal (z-score),[18],-0.139
same,glycan array binding signal (z-score),[19],3.39
same,glycan array binding signal (z-score),[20],8.43
same,glycan array binding signal (z-score),Man(a1-2)Man(a1-3)Man,5.44
same,glycan array binding signal (z-score),[21],7.92
same,glycan array binding signal (z-score),[22],3.85
same,glycan array binding signal (z-score),[23],6.18
same,glycan array binding signal (z-score),[24],6.72
same,glycan array binding signal (z-score),[25],7.63
same,glycan array binding signal (z-score),[26],5.95
same,glycan array binding signal (z-score),[27],3.55
same,glycan array binding signal (z-score),[28],7.64
same,glycan array binding signal (z-score),Man(a1-6)Man,-0.076
same,glycan array binding signal (z-score),[29],-0.191
same,glycan array binding signal (z-score),[30],-0.195
same,glycan array binding signal (z-score),[31],-0.194
same,glycan array binding signal (z-score),[32],-0.193
same,glycan array binding signal (z-score),[33],-0.142
same,glycan array binding signal (z-score),[34],-0.102
same,glycan array binding signal (z-score),[35],-0.194
same,glycan array binding signal (z-score),Neu5Ac(a2-6)GalNAc,-0.192
same,glycan array binding signal (z-score),[36],-0.194

# — the supplement of paper PMC8728848
